The supplement of paper PMC8728848
The sample as a whole holds a higher share of the strongest signals than the screen did.

Legend:
Assay in all cases: glycan array binding signal (z-score within array); higher = stronger binding
Details in all cases: glycan notation: IUPAC condensed, linker removed
[1] = target: Fuc(a1-2)Gal(b1-3)GalNAc
Outline: (§1)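 Arrays were curated from the Consortium for Functional Glycomics database, 3228 in total, and kept only where the protein sequence was available. Binding is expressed as a within-array Z-score. This score was averaged across arrays of the same protein sequence at different concentrations or buffers and across linkers, and negative values can be read as non-binding.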

[2] = target: Fuc(a1-2)Gal(b1-3)GalNAc(b1-3)Gal
Outline: as §1

[3] = target: Fuc(a1-2)Gal(b1-3)GlcNAc(b1-3)[Neu5Ac(a2-6)Gal(b1-4)GlcNAc(b1-6)]Gal(b1-4)Glc
Outline: as §1

[4] = target: Fuc(a1-2)Gal(b1-3)[Fuc(a1-4)]GlcNAc(b1-2)Man(a1-3)[Fuc(a1-2)Gal(b1-3)[Fuc(a1-4)]GlcNAc(b1-2)Man(a1-3)]Man(b1-4)GlcNAc(b1-4)GlcNAc
Outline: as §1

[5] = target: Fuc(a1-2)Gal(b1-4)GlcNAc(b1-2)Man(a1-3)[Fuc(a1-2)Gal(b1-4)GlcNAc(b1-2)Man(a1-6)]Man(b1-4)GlcNAc(b1-4)GlcNAc
Outline: as §1

[6] = target: Fuc(a1-2)Gal(b1-4)[Fuc(a1-3)]GlcNAc(b1-3)[Neu5Ac(a2-6)Gal(b1-4)GlcNAc(b1-6)]Gal(b1-4)Glc
Outline: as §1

[7] = target: Fuc(a1-2)[Gal(a1-3)]Gal(b1-3)GlcNAc(b1-6)GalNAc
Outline: as §1

[8] = target: Fuc(a1-2)[Gal(a1-3)]Gal(b1-4)GlcNAc(b1-2)Man
Outline: as §1

[9] = target: Fuc(a1-2)[Gal(a1-3)]Gal(b1-4)GlcNAc(b1-6)GalNAc
Outline: as §1

[10] = target: Fuc(a1-2)[GalNAc(a1-3)]Gal(b1-3)GlcNAc(b1-2)Man(a1-3)[Fuc(a1-2)[GalNAc(a1-3)]Gal(b1-3)GlcNAc(b1-2)Man(a1-6)]Man(b1-4)GlcNAc(b1-4)[Fuc(a1-6)]GlcNAc
Outline: as §1

[11] = target: Fuc(a1-2)[GalNAc(a1-3)]Gal(b1-4)GlcNAc
Outline: as §1

[12] = target: Fuc(a1-2)[GalNAc(a1-3)]Gal(b1-4)GlcNAc(b1-2)Man
Outline: as §1

[13] = target: Fuc(a1-2)[GalNAc(a1-3)]Gal(b1-4)GlcNAc(b1-2)Man(a1-3)[Fuc(a1-2)[GalNAc(a1-3)]Gal(b1-4)GlcNAc(b1-2)Man(a1-6)]Man(b1-4)GlcNAc(b1-4)GlcNAc
Outline: as §1

[14] = target: Fuc(a1-2)[GalNAc(a1-3)]Gal(b1-4)GlcNAc(b1-3)GalNAc
Outline: as §1

[15] = target: Fuc(a1-3)[Gal(b1-4)]GlcNAc(b1-2)Man(a1-3)[Fuc(a1-3)[Gal(b1-4)]GlcNAc(b1-2)Man(a1-6)]Man(b1-4)GlcNAc(b1-4)[Fuc(a1-6)]GlcNAc
Outline: as §1

[16] = target: Fuc(a1-3)[Gal3S(b1-4)]GlcNAc6S
Outline: as §1

[17] = target: Gal(a1-3)Gal(b1-3)GlcNAc(b1-2)Man(a1-3)[Gal(a1-3)Gal(b1-3)GlcNAc(b1-2)Man(a1-6)]Man(b1-4)GlcNAc(b1-4)GlcNAc
Outline: as §1

[18] = target: Gal(a1-3)Gal(b1-4)GlcNAc(b1-2)Man(a1-3)[Gal(a1-3)Gal(b1-4)GlcNAc(b1-2)Man(a1-6)]Man(b1-4)GlcNAc(b1-4)GlcNAc
Outline: as §1

[19] = target: Gal(a1-4)Gal(b1-4)GlcNAc(b1-2)Man(a1-3)[Gal(a1-4)Gal(b1-4)GlcNAc(b1-2)Man(a1-6)]Man(b1-4)GlcNAc(b1-4)GlcNAc
Outline: as §1

[20] = target: Gal(b1-2)Gal
Outline: as §1

[21] = target: Gal(b1-3)GlcNAc(b1-2)Man(a1-3)[Gal(b1-3)GlcNAc(b1-2)Man(a1-6)]Man(b1-4)GlcNAc(b1-4)[Fuc(a1-6)]GlcNAc
Outline: as §1

[22] = target: Gal(b1-3)GlcNAc(b1-3)Gal(b1-4)GlcNAc(b1-3)Gal(b1-4)GlcNAc(b1-2)[Gal(b1-3)GlcNAc(b1-3)Gal(b1-4)GlcNAc(b1-3)Gal(b1-4)GlcNAc(b1-6)]Man(a1-6)[Gal(b1-3)GlcNAc(b1-3)Gal(b1-4)GlcNAc(b1-3)Gal(b1-4)GlcNAc(b1-2)Man(a1-3)]Man(b1-4)GlcNAc(b1-4)[Fuc(a1-6)]GlcNAc
Outline: as §1

[23] = target: Gal(b1-3)[Fuc(a1-4)]GlcNAc(b1-2)Man
Outline: as §1

[24] = target: Gal(b1-3)[Neu5Ac(b2-6)]GalNAc
Outline: as §1

[25] = target: Gal(b1-4)Gal
Outline: as §1

[26] = target: Gal(b1-4)GlcNAc(b1-2)Man(a1-6)[Man(a1-3)]Man(b1-4)GlcNAc(b1-4)GlcNAc
Outline: as §1

[27] = target: Gal(b1-4)GlcNAc(b1-2)[Gal(b1-4)GlcNAc(b1-4)]Man(a1-3)[Gal(b1-4)GlcNAc(b1-2)Man(a1-6)]Man(b1-4)GlcNAc(b1-4)GlcNAc
Outline: as §1

B1: PX14343H-pdi-506-26-506 (Parabacteroides distasonis) (protein)
chain: QPTGTMTTDSKLTSKESALALTNSAYLKNTVFNKMTPGWGCNTILLLEYMTGKATSENSQSNYKDFQDLLVSDRSLYIEDWWQDCYAGIANCNLALQKLGEFENLDASLVNGYMAEVKFMRALYYFYLVRIFGDVPKITTVQSELGELQVSRAPVKEIYDEIIIPDLLEAEQSDLAFSDHTGRVSMGAVKALLADVYLTYAGYPLQGGKSYYAESAKRSLEVIKSNEYTLFTDYESLRLPSQNNKGEFIYQVQFSLNKRHNESVRIFLPSRSGISAYDLEYGSLIPTKEFVESFEKGDKRTEEKQYFFTNYKGHPSKFSPGAAELEFMDLNGYYIYKFFDQVAVDNTAKSDLNWSVYRYTDVLLMYAEAQVNADGTPNQQSIDIVNQIRGRAGLAPFKQTNASAFLEEVWDQRYFDLCYENKMWFDMLRTRKIRDDKSGEYVDFIGYKTNWGKVYTETQLLFPIPLSERQANPNLTQNQGY
glycan array binding signal (z-score) [1]: -0.509 | glycan array binding signal (z-score) [2]: -0.373 | glycan array binding signal (z-score) [3]: -0.402 | glycan array binding signal (z-score) [4]: -0.174 | glycan array binding signal (z-score) [5]: 3.11 | glycan array binding signal (z-score) [6]: -0.392 | glycan array binding signal (z-score) [7]: -0.255 | glycan array binding signal (z-score) [8]: -0.394 | glycan array binding signal (z-score) [9]: -0.381 | glycan array binding signal (z-score) [10]: -0.391 | glycan array binding signal (z-score) [11]: -0.526 | glycan array binding signal (z-score) [12]: -0.523 | glycan array binding signal (z-score) [13]: 4.7 | glycan array binding signal (z-score) [14]: -0.4 | glycan array binding signal (z-score) [15]: 2.77 | glycan array binding signal (z-score) [16]: -0.299 | glycan array binding signal (z-score) [17]: 3.96 | glycan array binding signal (z-score) [18]: 6.89 | glycan array binding signal (z-score) [19]: 0.705 | glycan array binding signal (z-score) [20]: -0.367 | glycan array binding signal (z-score) [21]: 0.737 | glycan array binding signal (z-score) [22]: 3.2 | glycan array binding signal (z-score) [23]: -0.12 | glycan array binding signal (z-score) [24]: -0.512 | glycan array binding signal (z-score) [25]: 1.08 | glycan array binding signal (z-score) [26]: 5.33 | glycan array binding signal (z-score) [27]: 0.486
